PI4K2A inh = qHTS for small molecular inhibitors of PI4K2A; Phosphatidylinositol 4-kinase type 2-alpha (Homo sapiens), Q9BTU6; purified PI4K2A, ADP-Glo luminescence, 1 h; hits give low values; activity change, negative = inhibition, % at 76.9 µM; 420,000 compounds, 0.13% hits; AID 1346378, 2018; in the data active means activity change below about -50%; inconclusive means mostly about -30% to -49%;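 further: -100% = wells without enzyme as full effect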
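In this quantitative HTS, ADP production by PI4K2A was quantified luminescently after 1 h at ambient temperature; 100 microM adenosine served as plate-quality control.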
D3 ag = qHTS of D3 Dopamine Receptor Agonist: qHTS; D(3) dopamine receptor (Homo sapiens), P35462; D3R DiscoveRx beta-arrestin cells, luminescence, 90 min; max activation, %; 410,000 compounds, 0.58% hits; in the data active means max activation above about 30%; further: 0% is about no effect
Target sequence (P35462 whole entry, looked up): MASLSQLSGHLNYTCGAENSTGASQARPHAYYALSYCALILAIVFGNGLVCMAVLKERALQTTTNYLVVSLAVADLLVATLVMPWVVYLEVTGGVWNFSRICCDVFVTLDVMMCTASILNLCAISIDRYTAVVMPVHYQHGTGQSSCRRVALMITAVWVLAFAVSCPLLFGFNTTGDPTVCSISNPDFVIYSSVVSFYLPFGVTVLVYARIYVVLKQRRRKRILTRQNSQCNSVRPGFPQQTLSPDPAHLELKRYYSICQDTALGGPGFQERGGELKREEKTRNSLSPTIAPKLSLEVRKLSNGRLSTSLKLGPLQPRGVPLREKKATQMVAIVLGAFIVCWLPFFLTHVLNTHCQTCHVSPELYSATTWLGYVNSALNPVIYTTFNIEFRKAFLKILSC
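Agonist mode: compounds and dopamine controls were applied to plated cells for 90 min at 37 degrees C after an overnight attachment at 1500 cells/well. Luminescent read-out followed 30 - 60 minutes at room temperature with DiscoveRx detection reagent.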
pAkt inh = HTS Assay for Inhibitors of Akt Phophorylation: Primary Screen; 360,000 compounds, 0.32% hits; activity change, % for hits at 50 µM; Neuro2A IGF-stimulated pAkt S473 HTRF, 20 min; hits give low values; in the data active means activity change below about -80%; inconclusive means mostly about -51% to -80%; further: on the % scale 0 is the no-effect control and ±100 the full control effect
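Single-point screen (50 µM final compound) in Neuro2A cells stimulated 20 min with 6 nM IGF at 37 deg C. After lysis, Ser473-phosphorylated Akt read by HTRF (ex 330 nm, em 615/665 nm) as the 665/615 ratio.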
D3 antag = qHTS of D3 Dopamine Receptor Antagonist: qHTS; D(3) dopamine receptor (Homo sapiens), P35462; D3R cells, DiscoveRx beta-arrestin luminescence, antagonist mode; hits give low values; max response, negative = inhibition, %; 360,000 compounds, 2.5% hits; in the data active means max response below about -50%; inconclusive means no clear call, values can overlap the other calls; further: on the % scale 0 is the no-effect control and ±100 the full control effect
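Cells expressing the human receptor were seeded at 1500 cells/well, incubated overnight at 37 degrees C in 5% CO2, then exposed to library compounds with dopamine controls for 90 minutes at 37 degrees C before luminescent detection.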
LDHA inh = qHTS assay for inhibitors of human lactate dehydrogenase | L-lactate dehydrogenase A chain (Homo sapiens), P00338 | purified LDHA, NADH/diaphorase-resazurin fluorescence; hits give low values | activity change, % (values are at about 110 or 230 µM) | 480,000 compounds, 0.15% hits | AID 1347041, 2019; in the data active means activity change below about -30%; inconclusive means mostly about -25% to -30%;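 further: plate controls were DMSO wells for no effect and wells without enzyme for full effect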
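LDH5 2 nM; NADH 0.06 mM, pyruvate 0.2 mM; 200 mM Tris pH 7.4, EDTA, Tween-20; 5 min RT. Detection: diaphorase 0.133 mg/mL + resazurin 37 µM, fluorescence ex540/em590 at 0 and 20 min; normalized to enzyme-free and DMSO wells.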
RGS4 inh = Inhibitors of Regulator of G Protein Signaling (RGS) 4: qHTS; Regulator of G-protein signaling 4 (Homo sapiens), P49798; 390,000 compounds, 0.039% hits; Potency, µM (titrated, usually from 114 µM), for inactives: top-dose activity change, negative = inhibition, usual class: inhibitors; Transcreener GDP fluorescence polarization, RGS4-accelerated GTP hydrolysis; active means well fitted inhibition curve with a large enough effect; inconclusive means small, poorly fitted or top-dose-only effect; inactive means no such curve, though single readings can be large or run the other way; further: potency means the concentration at half of the fitted maximal effect; on the % scale 0 is the no-effect control and ±100 the full control effect; nearly all actives have a fitted effect of over 75% in size
Target sequence (P49798 whole entry, looked up): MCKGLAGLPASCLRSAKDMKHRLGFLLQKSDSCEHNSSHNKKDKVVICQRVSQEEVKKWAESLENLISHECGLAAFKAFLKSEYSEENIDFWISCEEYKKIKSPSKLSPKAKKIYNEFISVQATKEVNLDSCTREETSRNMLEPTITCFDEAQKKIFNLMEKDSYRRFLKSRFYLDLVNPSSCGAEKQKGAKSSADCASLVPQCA
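MLSMR compounds (23 nl, pin-transferred) preincubated 10 min at room temperature with a 500nM (2x) first reagent, then RGS4 at 900nM (2x) plus Transcreener GDP mix added; fluorescence polarization (620/688 nm) read before and after 90 min at 30 °C.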
Starred values were filed as active, the others as inactive; i = inactive; ? = inconclusive; / = no result given; ! = a repeat was not active. In the library only some 2.8% were active in any assay of this set; here they are far more common.

SMILES | PI4K2A inh | D3 ag | pAkt inh | D3 antag | LDHA inh | RGS4 inh
COc1ccc(CCNC(=O)CCc2c(C)noc2C)cc1OC | / | / | / | / | -6 | /
O=C(OCc1ccccc1)N1CCC2CC1c1cc(/C=C/CCCSc3ncccn3)ccc12 (stereo not drawn) | 3 | -11 | i | ? | -34* | /
C1=C(c2ccccc2)CCN(c2nc3ccccc3n3cnnc23)C1 | 5 | -6 | i | -70* | -3 | ?
Cc1ccccc1Nc1nc(NC2CCCCCC2)nc2c1cnn2-c1ccccc1 | / | / | / | / | 0 | /
CC(C)(C)c1ccc(C(=O)Nc2ccc(O)c3c(=O)cc(-c4ccccc4Cl)oc23)cc1 | -5 | 119* | i | 33 | -18 | 3%
O=C(CCOc1ccccc1)N1CCN(c2ccc(O)cc2)CC1 | -20 | 11 | i | 2 | 26 | -13%
CN1C(C(=O)NCc2ccc(F)cc2)=C(c2ccccc2)c2cc(Cl)ccc2S1(=O)=O | / | / | / | / | -13 | /
CCN(CC)S(=O)(=O)c1ccc(N2CCN(CCOc3ccc(OC)cc3)CC2)nc1 | 1 | 61* | i | -6 | -5 | 11%
COc1cc(Br)c(C(C)NC(=O)c2ccccc2)cc1OC (stereo not drawn) | -1 | 40* | i | -17 | 5 | -20%
COc1ccc(Cl)cc1-c1cc(C(=O)NCc2cccc(Cl)c2)[nH]n1 | -3 | -13 | i | -71* | -4 | /
Nc1ccc2c(c1)N1CCN=C1S2 | 2 | -2 | i | -64* | 2 | -45%
O=C(Nc1ccccc1N1CCCCC1)C1CCN(C(=O)c2ccc(Cl)cc2)CC1 | 2 | -7 | i | -59* | 2 | -33%
CC(=O)Nc1cccc(OCc2ccccc2)c1 | / | / | / | / | -2 | /
c1ccc(C2CCC(NCC3CCCO3)CC2)cc1 (stereo not drawn) | / | / | / | / | -3 | /
C(CNC1C2CC3CC(C2)CC1C3)CN1CCOCC1 (stereo not drawn) | 4 | 2 | i | -7 | -7 | 6%
CC(NC(=O)C1CCN(c2ccc(C#N)cn2)CC1)c1ccc(F)c(F)c1 (stereo not drawn) | / | / | / | / | 4 | /
COCCCNC(=O)Cc1coc2ccc3ccccc3c12 | -2 | 4 | i | 8 | -1 | -8%
CC1CCN(C(C)C(=O)Nc2ccccc2-c2ccccc2)CC1 (stereo not drawn) | -6 | -6 | i | -56* | -16 | -14%
CNc1oc(-c2cc(S(=O)(=O)N3CCCC3)c(C)o2)nc1C#N | / | / | / | / | -17 | /
O=[N+]([O-])c1ccc(N/N=C/c2sc(N3CCOCC3)nc2-c2ccccc2)c(S(=O)(=O)Nc2ccccc2Cl)c1 | -3 | -4 | i | -53* | -2 | -4%
COc1ccc2c(C(F)(F)F)cc(SCC(=O)N3CCCC3)nc2c1 | / | / | / | / | 0 | /
C(=C\c1ccccc1)/Sc1cccc2cccnc12 | / | / | / | / | 0 | /
COc1ccc(NC(=O)c2cc(-c3cccnc3)nc3c(C)c(C)ccc23)c(OC)c1 | -3 | 48* | i | 22 | 3 | 12%
CN(CC(=O)Nc1ccccc1Cl)C(=O)COC(=O)c1ccc(Cl)nc1 | 7 | 3 | i | -3 | -2 | 19%
CCOc1ccc2oc(=O)cc(CN3CCN(C(=O)C4CCCCC4)CC3)c2c1 | / | / | / | / | 7 | /
SMILES | PI4K2A inh | D3 ag | pAkt inh | D3 antag | LDHA inh | RGS4 inh
COc1ccc(-c2csc(N3CCN(c4cc(C)nc5ccccc45)CC3)n2)cc1OC | -5 | 32* | i | 76 | -7 | -7%
O=C(O)C1CCCCC1C(=O)Nc1nc(-c2ccc(Cl)s2)cs1 (stereo not drawn) | -1 | 3 | i | 8 | -7 | -38%
O=C(N/N=C(\c1ccccc1)c1ccccn1)c1ccccc1Cl | 4 | -4 | i | ? | 1 | 6%
COC(=O)c1ccc(CC(=O)c2ccc(O)cc2O)o1 | -4 | 10 | i | 107 | 2 | -22%
O=C(Nc1ccc(F)cc1)c1ccc(CN2CCc3ccccc3C2)cc1 | -2 | -8 | i | 0 | -3 | -15%
O=C(Cc1csc(N2CCOCC2)n1)N/N=C/c1ccc(O)c(O)c1O | -9 | -13 | i | -57* | 38 | ?
O=C(O)c1csc2ccccc12 | / | / | / | / | 4 | /
Cc1sc(NC(=O)c2ccccc2)c(C(c2ccccc2)N2CCOCC2)c1C (stereo not drawn) | / | / | / | / | 1 | /
Cc1ccc(NC(=O)c2nc3ccccc3nc2N2CCN(C)CC2)cc1C | / | / | / | / | 3 | /
NC(=O)CC(NC(=O)Cc1cccc2ccccc12)c1ccc(NCCOc2ccccc2)c([N+](=O)[O-])c1 (stereo not drawn) | -13 | -31 | i | -80* | -12 | -1%
C=C[C@]1(C)C[C@@H](OC(=O)CSCCN(CC)CC)[C@]2(C)C(C)CC[C@]3(CCC(=O)[C@H]32)[C@@H](C)[C@@H]1O (stereo partly drawn) | -2 | -59 | i | -89*! | -4 | -9%
O=[N+]([O-])c1cccc(COc2cccc(CN3CCCCC3)c2)c1 | 4 | -62 | i | -77* | 0 | 3%
O=C(O)c1cccc(N2C(=O)c3ccc4c5c(ccc(c35)C2=O)C(=O)N(c2cccc(C(=O)O)c2)C4=O)c1 | -8 | -38 | i | -107* | 35 | -27%
CCNC(=O)NC(=O)C(C)Sc1nc2cc(C(=O)OC)ccc2c(=O)n1-c1ccccc1 (stereo not drawn) | 1 | -2 | -122%* | -19 | -6 | -14%
CCOC(=O)c1c(CN2CCCCC2)n(C)c2cc(Br)c(O)cc12 | -3 | -59 | i | -87* | -12 | -16%
COc1ccc(N2CCN(CC(O)COc3cc(C)cc(C)c3)CC2)cc1 (stereo not drawn) | -5 | -10 | i | 1 | 2 | -14%
COc1ccccc1N(C)S(=O)(=O)c1ccc(C(=O)NCC(c2ccco2)N2CCCCC2)cc1 (stereo not drawn) | -3 | -4 | i | ? | -3 | 20%
O=C(NCc1cccnc1)c1cc(C2CCCN(S(=O)(=O)c3cccs3)C2)on1 (stereo not drawn) | 0 | 16 | i | 14 | -17 | /
CCN1N=C(c2ccccc2)Cn2c1nc1ccccc12 | 5 | -3 | -107%* | 3 | -3 | -12%
Cc1ccc(C)c(OCCn2cnc3c2c(=O)n(C)c(=O)n3C)c1 | / | / | / | / | -8 | /
COc1ccccc1NC(=O)CCN1CCN(Cc2ccccc2)CC1 | 1 | -30 | i | -55* | -2 | -15%
COc1ccc2cc(C3c4cc(OC)c(OC)cc4CCN3C(=O)c3ccco3)c(=O)[nH]c2c1 (stereo not drawn) | -4 | 4 | i | -12 | 0 | -8%
O=C(NC(c1ccccc1)c1cnccn1)C1CCN(CCOc2ccc(Cl)cc2Cl)CC1 (stereo not drawn) | 2 | -13 | / | -84* | -3 | /
CN(NC(=O)CCCNC(=O)c1ccc(Cl)cc1)c1ccccc1 | / | / | / | / | 4 | /

Screens deposited in PubChem BioAssay by National Center for Advancing Translational Sciences (NCATS).
